IL-2 act = activators of IL-2; IL-2 activation reporter assay, cell-based qHTS; stimulated with anti-CD3/CD4/CD28 beads; in transgenic mouse T cells; activation, % (series mostly up to about 46 µM); actives 0.065% (n = 360,000); in the data active = activation above about 50%; inconclusive = mostly about 30% to 49%; note: 0% is about no effect
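Unstimulated transgenic mouse T cells; 60-min compound exposure; bead-based TCR/CD4/CD28 stimulation; 18 h culture, 37 degrees C; dual fluorescence (EGFP, DsRed) plate cytometry.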
Pin1 inhibitor = human Pin1 inhibition. Q13526. Pin1 FP peptide displacement, HiFluor488, 10 min. Potency, µM (highest dose often 115 µM), for the others: at the top dose activity, negative = inhibition, hits mostly inhibitors. actives 0.009% (n = 390,000); active = well fitted inhibition curve with a large enough effect in the polarisation, with a control signal flat, not every such curve was filed as active; inconclusive = small, poorly fitted or top-dose-only effect, or effect the other way, or a change in a side signal; inactive = no such curve, though single readings can be large or run the other way; the % refers to the polarisation; note: potency is the fitted concentration of half-maximal effect; % is set by controls: 0 for no effect and ±100 for the full control effect
Integrin act MD = activators of alpha7 integrin expression for muscular dystrophy; actives 0.064% (n = 350,000); Potency, µM (highest dose often 38.3 µM), inactives show at the top dose activation, hits mostly activators; alpha7betagal myoblasts, beta-gal FDG fluorescence, 48 h;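 note: potency is the fitted concentration of half-maximal effect; 100% = response of the positive control SU9516; nearly all actives have a fitted effect of over 60% in size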
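Alpha7betagal+/- myoblasts (passage 13) were plated 16-24 hr, then exposed to compounds (1:260 dilution of DMSO stock) for 48 hours at 37C. After MPER lysis, β-galactosidase reporter activity was read as FDG fluorescence (ex 480/em 540) after 30 minutes.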
USP2a block = inhibitors of human ubiquitin-specific protease USP2a; USP2 core, Ub-CHOP2 coupled fluorogenic reporter, 485/531; Potency, µM (highest dose often 38.3 µM), for inactives: at the highest dose activity change, negative = inhibition, hits mostly inhibitors; actives 0.01% (n = 330,000);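 note: potency is the fitted concentration of half-maximal effect; plate controls were DMSO wells for no effect and full inhibition by NEM control for full effect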
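Cell-free coupled assay: 10nM USP2 core preincubated 30min RT with compound in Tris-HCl pH 8.0/CaCl2/CHAPS buffer, then 25nM Ub-CHOP2 and 25nM reporter substrate; fluorescence (Ex 485/Em 531) read after 60min RT, normalized to NEM inhibition, concentration-response curves fitted.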
PKM2 act = PKM2 (human) enzyme activation; actives 0.34% (n = 260,000); P14618; purified PKM2, Kinase-Glo ATP luminescence, activation; response scale: 0% is enzyme alone, no compound; Potency, µM (doses to about 57.5 µM), without a hit: at the top dose activation, most hits filed as activators; AID 1631; note: potency is the fitted concentration of half-maximal effect; % is set by controls: 0 for no effect and ±100 for the full control effect; nearly all actives have a fitted effect of over 55% in size
Target sequence (P14618 whole entry, looked up): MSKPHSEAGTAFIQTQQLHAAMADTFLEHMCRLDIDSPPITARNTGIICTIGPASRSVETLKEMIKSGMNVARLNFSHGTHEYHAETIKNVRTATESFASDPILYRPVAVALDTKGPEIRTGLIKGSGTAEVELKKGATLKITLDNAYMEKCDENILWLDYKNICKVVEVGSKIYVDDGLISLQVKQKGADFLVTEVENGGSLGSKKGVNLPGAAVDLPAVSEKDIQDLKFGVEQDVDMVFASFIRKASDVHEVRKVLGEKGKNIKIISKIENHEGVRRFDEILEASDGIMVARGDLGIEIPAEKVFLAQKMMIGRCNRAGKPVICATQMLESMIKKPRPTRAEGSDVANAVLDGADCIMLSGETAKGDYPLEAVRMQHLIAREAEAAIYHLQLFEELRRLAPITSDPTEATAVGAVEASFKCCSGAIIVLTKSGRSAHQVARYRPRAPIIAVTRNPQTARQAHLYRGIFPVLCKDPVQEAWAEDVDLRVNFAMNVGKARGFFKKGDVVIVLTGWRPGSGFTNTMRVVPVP
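hPK-M2, >95% pure; 0.1 mM ADP / 0.5 mM PEP final; imidazole pH7.2 buffer w/ 7 mM MgCl2, 50 mM KCl; 1 h RT; Kinase-Glo lum. Intermediate enzyme activity for dual inhibitor/activator qHTS.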
ClpP mod = qHTS Assay for Activators of ClpP | actives 1.9% (n = 340,000) | Potency, µM (titrated, usually from 57.5 µM), for inactives: top-dose activity change, negative = active | ATP-dependent Clp protease proteolytic subunit (Bacillus subtilis (strain 168)), P80244 | AID 651965, 2013 | purified B. subtilis ClpP, FRET peptide cleavage, 20 min; active = well fitted falling curve with a large enough effect; inconclusive = small, poorly fitted or top-dose-only effect; inactive = no such curve, though single readings can be large or run the other way; note: potency is the fitted concentration of half-maximal effect; the source files actives as falling curves though it sought activators and does not explain the sign; nearly all actives have a fitted effect of over 65% in size
Target sequence (P80244 whole entry, looked up): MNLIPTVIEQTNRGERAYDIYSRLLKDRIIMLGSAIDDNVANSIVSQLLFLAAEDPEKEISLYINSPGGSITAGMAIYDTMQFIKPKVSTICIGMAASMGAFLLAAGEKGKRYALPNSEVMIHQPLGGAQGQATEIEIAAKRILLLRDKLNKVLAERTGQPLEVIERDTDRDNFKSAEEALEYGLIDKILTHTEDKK
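Purified B. subtilis ClpP, 10 microg/mL final in Tris/HCl pH8 with KCl, BSA, glycerol and Tween-20, cleaved an Abz/nitrotyrosine-quenched decapeptide. Fluorescence (ex 320, em 430) was read at 0 and 20 min at room temperature. Delta was normalized to 5.8 microM ADEP and DMSO/no-enzyme controls.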
Active calls of the source: *; ? = inconclusive; / = no result shown; [ ] = another dose, or the depositor's remark. Sampled rows, rich in hits. Any-hit rate of the full collection: about 1.9%. Unless noted, calls come from the whole dose curve; as a rule, active = well fitted curve in the direction sought with a large enough effect; inconclusive = small, poorly fitted or top-dose-only effect, or another doubt; inactive = no such curve, though single readings can be large; an effect the other way counts as inactive or inconclusive.

SMILES	IL-2 act	Pin1 inhibitor	Integrin act MD	USP2a block	PKM2 act	ClpP mod
Cc1nn2c(N3CCCC3)cc(C(C)C)nc2c1-c1ccccc1	0	2%	-64%	1%	-1%	35µM*
COc1ccc(-c2ccc([C@H]3[C@H]4C=CC[C@@H](C)[C@@H]4C(=O)N3Cc3ccccc3)c(F)c2)cc1C	1	21%	24%	2%	-2%	25µM*
O=C(c1cc(COc2ccc(F)cc2Cl)on1)N1C[C@H]2CC[C@H]1C2	-1	5%	-31%	1%	-4%	28µM*
CCOC(=O)c1[nH]c2ccc(OC)cc2c1NC(=O)CCN1CCc2ccccc2C1	1	0%	-16%	4%	-2%	28µM*
CNC(=O)Cn1ncc2c3ccccc3n(C)c2c1=O	0	6%	-4%	-1%	/	4%
Cc1cccc(Cn2c(=O)n(-c3cc(C)cc(C)c3)c(=O)c3oc4ccccc4c32)c1	/	47%	/	/	/	-17%
O=C(NNC1=C(C(=O)C(F)(F)F)CCC1)c1ccccc1Cl	0	-5%	-22%	0%	-1%	28µM*
N=c1c(C(=O)NCc2ccc(F)cc2)cc2c(=O)n3ccccc3nc2n1Cc1cccnc1	178*	?	23%	1%	-1%	7.1µM*
COC(=O)c1ccccc1NC1OC(=O)c2ccccc21 (stereo not given)	0	5%	4%	0%	1%	32µM*
c1ccc2nccnc2c1	/	/	/	/	/	-23%
Cc1cc(C)n(-c2nc3ccccc3nc2Nc2ccc3[nH]c(=O)[nH]c3c2)n1	?	?	-16%	2%	6%	1%
Cc1ccc(NC(=O)CN2C(=O)CC(c3ccco3)Sc3ccccc32)cc1Cl (stereo not given)	/	?	/	/	/	-3%
COc1ccc(CN(Cc2ccccc2)C(=O)Nc2ccccc2)cc1COc1ccc(NC(C)=O)cc1	/	48%	/	/	/	-2%
COc1ccc2c(c1)CCc1sc(NC(=O)c3ccc(C)cc3)nc1-2	0	6%	3%	-4%	6%	35µM*
O=c1c2[nH]c3ccc(F)cc3c2ncn1CCCN1CCOCC1	0	-1%	3%	-6%	5%	20µM*
COc1ccc(C2c3c(ncn(Cc4ccccc4)c3=N)Oc3ccc4ccccc4c32)cc1OC (stereo not given)	/	66%	/	/	/	/
CCOc1ccc(C(=O)NCCc2sc(-c3ccc(C)cc3)nc2C)cc1	/	14%	/	/	/	4%
COC(=O)CSc1nc2c(c(-c3ccco3)c1C#N)CCCC2	-3	8%	-8%	?	18%	-13%
COc1ccc(C2c3c(N)nc(CCCc4ccccc4)nc3Oc3ccc4ccccc4c32)cc1OC (stereo not given)	/	20%	/	/	/	/
Cc1cccc(-c2noc(-c3cccnc3NCc3ccc(Cl)cc3)n2)c1	/	39%	/	/	/	-19%
CCCCc1cc(=O)oc2cc(C)cc(OC(C)C(=O)O)c12 (stereo not given)	0	1%	-10%	2%	1%	16µM*
CSc1n[nH]c2nc3c(c(=O)n12)C1(CCCC1)Cc1ccccc1-3	2	-18%	17%	0%	-9%	28µM*
Cc1ccc(C)c(-n2c(-c3csc(C)c3)n[nH]c2=S)c1	-2	-4%	24%	3%	4%	?
C/C(CC(=O)Nc1cccc2c1CCCC2)=N\NC(=O)c1cccc2ccccc12	1	2%	10%	1%	-6%	1%
CC(C)C(=O)Nc1ccc2c(c1)C(=O)N(CCC(=O)O)C2=O	0	0%	14%	2%	0%	28µM*
SMILES	IL-2 act	Pin1 inhibitor	Integrin act MD	USP2a block	PKM2 act	ClpP mod
Cc1nc2sccn2c(=O)c1S(=O)(=O)Nc1cccc(Cl)c1C	-3	0%	22%	1%	7.1µM*	-5%
Nc1nc(-c2ccccc2)[nH]c(=O)c1N	0	-16%	-7%	6%	8%	28µM*
Cc1cc2c(s1)c1cnn(Cc3cc(F)cc(F)c3F)c(=O)c1n2C	/	0%	/	/	/	/
N=c1c(C(=O)NC2CCCCC2)cc2c(=O)n3ccccc3nc2n1Cc1cccnc1	3	?	0%	2%	/	/
COc1ccc(OC)c(/C=N/NC(=O)c2cc(-c3ccc(C)o3)nc3ccccc23)c1	-3	28%	-19%	3%	7.9µM*	164%
CCC(COC(=O)Nc1cccc(C)c1)NC(=O)OCC(C)C (stereo not given)	0	6%	-10%	2%	-9%	10µM*
O=C(Nc1ccc2nc(SCCOc3ccccc3Cl)sc2c1)c1cccs1	/	47%	/	/	/	11µM*
O=C(O)c1ccnc2c(O)cccc12	/	/	/	0%	/	/
CCc1ccc(OCCNC(=O)c2ccccc2SCc2ccccc2)cc1	-1	4%	-13%	-3%	10%	28µM*
CCn1c(=O)c(=O)n(CC)c2cc(S(=O)(=O)Nc3ccc(C)cc3)ccc21	1	6%	?	0%	10µM*	1%
Cc1c(C(=O)O)oc2c3c(ccc12)OCCO3	0	-2%	-6%	2%	0%	18µM*
Cc1cnc2ccccc2c1/C=C/c1ccc(N)cc1	/	/	/	/	/	1%
CC(C)(C)CC(C)(C)N=C1Nc2ccc(Cl)cc2NC12C[C@H]1CCC(=O)N3CC[C@@H](C2)[C@@H]13 (stereo not given in full)	/	/	/	/	/	2%
COc1ccc(CCNc2cc(C)nc3c(-c4ccccc4)cnn23)cc1OC	-1	0%	-26%	-1%	5%	28µM*
Cc1ccccc1CCNC(=O)c1ccc2c(c1)c(C)c(C)n2Cc1ccccc1	/	39%	/	/	/	32µM*
O=C(CCN1C(=O)c2ccccc2S1(=O)=O)NCc1ccco1	-2	-8%	1%	-1%	5%	1%
CC1(C)Cc2c(sc3[nH]c(=S)n(Cc4ccco4)c(=O)c23)CO1	1	12%	-7%	2%	22%	-4%
COc1cc(C(=O)NCc2cccc3ccccc23)cc(Cl)c1OC	-1	28%	-22%	5%	18µM*	-3%
O=C1CCCc2oc3ccc(NS(=O)(=O)c4cccc5cccnc45)cc3c21	1	0%	-66%	6%	6%	/
COc1ccc(-c2ccc(C)cc2)cc1C1C2C=CCC(C)C2C(=O)N1Cc1ccccc1 (stereo not given)	/	-1%	/	/	/	/
CCc1ccc(OCCCCn2c(CCNC(=O)C3CCCCC3)nc3ccccc32)cc1	/	3%	/	/	/	-1%

Assay outcomes from PubChem.
